From PubChem BioAssay (NCI) come the findings set out here.

The panel holds about 83,000 compounds, 20% with a hit somewhere; the sample as a whole holds those more often.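 A percent growth of 40 corresponds to 60% growth inhibition; 0 means no net growth; -100 means all cells died. Active threshold: below 10.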 Unmarked numbers belong to inactive results. Activity calls are given as the source filed them.

Holding throughout (test): NCI-60 one-dose screen, 48 h (100 = growth as untreated, 0 = no growth, -100 = all killed)
The subject of one assay is NCI-H23 lung. Conditions: 10 µM unless noted.
Another assay relates to NCI-H322M lung. Conditions: 10 µM unless noted.
The next assay deals with HOP-62 NSCLC. Conditions: 10 µM unless noted.
The test system of another assay is NCI-H460 lung. Conditions: 10 µM unless noted.
The subject of a further assay is NCI-H522 lung. Conditions: 10 µM.
A further assay deals with A549/ATCC NSCLC. Conditions: 10 µM unless noted.
In a further assay the test system is 786-0 renal. Conditions: 10 µM unless noted.
In the next assay the test system is COLO 205 colon. Conditions: 10 µM unless noted.

With `Nc1nc2c(s1)CCc1c-2c(Br)n(Cc2ccccc2)c1Br`, the growth in the assay on NCI-H23 lung was 91.8%; in the assay on NCI-H322M lung, 99.8%; in the assay on HOP-62 NSCLC it was 64.9%; in the assay on NCI-H460 lung it was 98.2%; in the assay on NCI-H522 lung, -74.9% (active); in the assay on A549/ATCC NSCLC it was 93.7%. Moreover, the growth is 102% in the assay on 786-0 renal and 85.6% with COLO 205 colon.

For `COc1cccc(C2CC(=O)Nc3cc4c(cc32)CCC4)c1OC` (stereo not drawn), the growth in the assay on NCI-H23 lung was 59%; with NCI-H322M lung it was 68%; in the assay with HOP-62 NSCLC it was 60.5%; with NCI-H460 lung, 61.8%; with NCI-H522 lung, 60.9%; in the assay with A549/ATCC NSCLC, 47.8%. In addition, the growth is 79.6% in the assay on 786-0 renal and 50% in the assay on COLO 205 colon.

`O=[N+]([O-])c1cc2c(cc1Br)-c1ccccc1C2`: the growth was 84.7% in the assay on NCI-H23 lung; 115% in the assay with NCI-H322M lung; 81.4% in the assay with HOP-62 NSCLC; 102% in the assay on NCI-H460 lung; 77.6% with NCI-H522 lung; 90.9% in the assay with A549/ATCC NSCLC. Besides, the growth in the assay on 786-0 renal is 88.4%; in the assay with COLO 205 colon, 84.6%.

Consider `CC1(C)CC(=O)C2=C(C1)Nc1cc3c(cc1C2c1ccc(F)cc1)OCO3` (stereo not drawn), for which the growth in the assay with NCI-H23 lung is 96%; in the assay with NCI-H322M lung, 94.8%; in the assay with HOP-62 NSCLC, 95.6%; with NCI-H460 lung, 103%; with NCI-H522 lung, 80.9%; with A549/ATCC NSCLC, 94.5%. Further, the growth with 786-0 renal is 109%; in the assay with COLO 205 colon, 117%.

For the compound `COc1ccc(C2OCC(C)(C)CO2)cc1OC`, the growth was 98.3% in the assay with NCI-H23 lung; 151% in the assay on NCI-H322M lung; 117% in the assay with HOP-62 NSCLC; 108% in the assay on NCI-H460 lung; 117% in the assay on NCI-H522 lung; 100% with A549/ATCC NSCLC. Moreover, the values for the growth in the assay with 786-0 renal and in the assay with COLO 205 colon were 110% and 113%, respectively.

For the compound `COc1ccccc1CNCCCCCCCCCCCCN1C(=O)c2ccc3c4c(ccc(c24)C1=O)C(=O)N(CCCCCCCCCCCCNCc1ccccc1OC)C3=O`, the growth is -47.6% (active) in the assay with NCI-H23 lung; 111% with NCI-H322M lung; 54.5% with HOP-62 NSCLC; 35.5% in the assay on NCI-H460 lung; 87% with NCI-H522 lung; 75.4% in the assay on A549/ATCC NSCLC. For the same compound, the growth in the assay on 786-0 renal is -73.7% (active); in the assay with COLO 205 colon it was 109%.

Turning to `CCOC(=O)c1c(Cl)c2c(n1Cc1cc(OC)cc(OC)c1)-c1oncc1CCC2`, the growth in the assay with NCI-H23 lung is 44.1%; in the assay with NCI-H322M lung it was 55.7%; in the assay with HOP-62 NSCLC, 39.7%; with NCI-H460 lung, 12.8%; in the assay with NCI-H522 lung it was 28.9%; in the assay with A549/ATCC NSCLC it was 28.1%. The growth is 43% in the assay on 786-0 renal and -51.8% (active) in the assay on COLO 205 colon.

Regarding `CCOC(=O)c1sc(NC(=O)CN2CCC(Cc3ccccc3)CC2)nc1C`, the growth with NCI-H23 lung is 96.2%; in the assay with NCI-H322M lung, 90.4%; with HOP-62 NSCLC, 102%; in the assay with NCI-H460 lung, 101%; in the assay with NCI-H522 lung, 92.9%; in the assay on A549/ATCC NSCLC it was 104%. Also, the growth in the assay with 786-0 renal was 96.9%; in the assay with COLO 205 colon it was 97.1%.

`CCOC(=O)c1c(Cl)c2c(n1Cc1ccc(OC)cc1)-c1oncc1CCC2`: the growth with NCI-H23 lung is 86.5%; with NCI-H322M lung it was 95.2%; with HOP-62 NSCLC, 98.4%; in the assay with NCI-H460 lung, 95.1%; with NCI-H522 lung, 95.4%; with A549/ATCC NSCLC, 86.1%. Besides, the growth in the assay on 786-0 renal is 90.4%; in the assay with COLO 205 colon, 93.2%.

As for `O=C1c2ccccc2C(=O)c2c(Nc3ccc(CCO)cc3)ccc(O)c21`, the growth was 93.3% with NCI-H23 lung; 68.5% in the assay on NCI-H322M lung; 107% with HOP-62 NSCLC; 56% in the assay on NCI-H460 lung; 71.5% in the assay on NCI-H522 lung; 67.5% in the assay with A549/ATCC NSCLC. Besides, the growth in the assay with 786-0 renal was 104%; in the assay with COLO 205 colon, 49.1%.

As to `CN(C)C(=S)SCN1C(=O)c2ccc([N+](=O)[O-])cc2S1(=O)=O`, the growth in the assay with NCI-H23 lung is 99.7%; with NCI-H322M lung it was 99%; in the assay on HOP-62 NSCLC it was 105%; in the assay on NCI-H460 lung, 103%; in the assay with NCI-H522 lung, 103%; in the assay with A549/ATCC NSCLC, 97.7%. In addition, the growth is 103% with 786-0 renal and 75.9% in the assay on COLO 205 colon.

As for `O=C(O)c1ccccc1Oc1cc(-c2ccco2)nc(OCCBr)n1`, the growth was 105% in the assay with NCI-H23 lung; 100% with NCI-H322M lung; 101% in the assay with HOP-62 NSCLC; 110% in the assay with NCI-H460 lung; 103% with NCI-H522 lung; 94.2% in the assay with A549/ATCC NSCLC. Moreover, the results for the growth in the assay on 786-0 renal and with COLO 205 colon were 100% and 109%, respectively.

Turning to `O=C1/C(=C/c2ccc(Cl)cc2)N=C(c2ccccc2)N1CCc1cccs1`, the growth is 61.4% in the assay on NCI-H23 lung; 82.2% in the assay on NCI-H322M lung; 108% with HOP-62 NSCLC; 23.3% in the assay on NCI-H460 lung; 23% with NCI-H522 lung; 30.6% in the assay with A549/ATCC NSCLC. Further, the growth in the assay with 786-0 renal is 50.9%; in the assay with COLO 205 colon, 100%.

Turning to `Nc1nc(N)c(C=Nc2ccc(Br)cc2)c(Nc2ccc(Br)cc2)n1`, the growth in the assay with NCI-H23 lung was 97.9%; in the assay with NCI-H322M lung, 72.9%; with HOP-62 NSCLC it was 98.9%; in the assay with NCI-H460 lung it was 95.9%; in the assay on NCI-H522 lung, 86.4%; in the assay on A549/ATCC NSCLC, 77.2%. The growth was 92.9% in the assay on 786-0 renal and 117% in the assay with COLO 205 colon.

For `Cc1cc(=O)c2c(C)ccc(C)c2[nH]1`, the growth is 100% in the assay on NCI-H23 lung; 109% in the assay with NCI-H322M lung; 104% in the assay on HOP-62 NSCLC; 111% with NCI-H460 lung; 96.2% in the assay with NCI-H522 lung; 93.1% in the assay with A549/ATCC NSCLC. Further, the growth in the assay on 786-0 renal was 96.4%; in the assay on COLO 205 colon, 125%.

Turning to `NC(=O)c1nc2c([nH]c1=O)CCCC2`, the growth in the assay with NCI-H23 lung is 104%; in the assay with NCI-H322M lung it was 120%; in the assay with HOP-62 NSCLC, 94.7%; in the assay with NCI-H460 lung, 115%; in the assay on NCI-H522 lung, 91.6%; with A549/ATCC NSCLC, 103%. Moreover, the growth is 106% in the assay with 786-0 renal and 101% in the assay with COLO 205 colon.
